# Measurements published in ChEMBL document CHEMBL3988442, “University of Dundee, Small-Polar-MMV Screening Library” (2021).
# The campaign covered roughly 66,000 compounds. About 960 (1.5%) showed an effect of 50% or more. The sample as a whole holds a higher share of strong results than the screen did.
# Test system: Trypanosoma brucei
# Test: Trypanosoma brucei 72 hour study
# Format: functional, organism-based
# Parameters: scale not given: in the data most compounds retested in dose-response had high values
smiles,measurement,setting,value
CCC(CN1CCCC1)NC(=O)Cc1c(C)[nH]c2c(C)cc(C)cc12.O=C(O)CC(O)(CC(=O)O)C(=O)O (configuration not stated),Percent Effect,"30.3 µM, […]",9.843%
Cc1ccc(CN2CCCn3nnc(COCC4CC4)c3C2)s1.O=C(O)C(F)(F)F,Percent Effect,"30 µM, 30.03 µM",22.43%
CN(C)CCCN(Cc1ccco1)Cc1ccnn1C1CCCCO1.O=C(O)CC(O)(CC(=O)O)C(=O)O (configuration not stated),Percent Effect,"30.3 µM, […]",-21.72%
O=C(O)C(F)(F)F.O=C(c1ccncc1)N1CCOC2(CCCN(c3nncs3)C2)C1 (configuration not stated),Percent Effect,"30.3 µM, […]",-64.64%
CN(C)S(=O)(=O)N1CCC(c2cccc(Cc3ccccc3Cl)n2)CC1,Percent Effect,"30.3 µM, […]",-38.96%
Cc1ccc(-c2nc(CN(Cc3cccs3)CC3CCCO3)no2)cc1 (configuration not stated),Percent Effect,10 µM,-10.74%
same,Percent Effect,"30.3 µM, […]",9.515%
Cc1ncoc1C(=O)N1C[C@H]2CCC[C@@]2(COCc2cccnc2)C1.O=C(O)C(F)(F)F,Percent Effect,"30 µM, 30.03 µM",18.22%
Cn1nnc2c1CCN(CC1CC1)C2COCc1ccccc1.O=C(O)C(F)(F)F (configuration not stated),Percent Effect,"30 µM, 30.03 µM",17.54%
CO[C@@H]1CC[C@H]2[C@H]1OCCN2Cc1ccc(F)c(F)c1.O=C(O)C(F)(F)F,Percent Effect,"30.3 µM, […]",-7.78%
CC(C)NC(=O)N1CCOC2(CCCN(c3ncccc3F)C2)C1.O=C(O)C(F)(F)F (configuration not stated),Percent Effect,"30.3 µM, […]",-41.85%
CC(=O)N1CCC(c2c(CN(C)C)cnc3cc(C)nn23)CC1,Percent Effect,"30.3 µM, […]",-17.17%
O=C1CN(C(=O)[C@H]2CC[C@]3(CC2)CNC(=O)c2ccccc2O3)CCN1,Percent Effect,"30.3 µM, […]",-6.646%
CCOc1ccc(Cl)cc1C1CCCCN1.Cl (configuration not stated),Percent Effect,"30 µM, 30.03 µM",-10.24%
CCCN1CCC(Nc2cc(-c3ccccc3)ccc2OC)CC1,Percent Effect,"30.3 µM, […]",57.37%
COc1cccc(-c2cc(NCCO)nc3[nH]ccc23)n1,Percent Effect,"30.3 µM, […]",-6.078%
CCc1c(C)nc(-n2nc(C3CC3)cc2NC(C)=O)[nH]c1=O,Percent Effect,"30 µM, 30.03 µM",-1.646%
Cc1nc(N)c2ccc(C3CCCCN3)nc2n1.Cl (configuration not stated),Percent Effect,"30.3 µM, […]",-17.89%
CCS(=O)(=O)N1CCC2(CC1)CN(CC1CCOC1)c1ccccc12.O=C(O)C(F)(F)F (configuration not stated),Percent Effect,"30.3 µM, […]",14.83%
CN(C)CC1COCCN1C(=O)C1(c2cccs2)CCCC1.O=CO (configuration not stated),Percent Effect,"30.3 µM, […]",99.83%
CC(C)CN1CCC(NC(=O)c2ccc(F)cc2F)CC1,Percent Effect,"30 µM, 30.03 µM",-0.8337%
CC(C)Cn1cncc1-c1nc2c([nH]1)CCCNC2=O,Percent Effect,"30 µM, 30.03 µM",-24.09%
Cc1ncc2c(n1)CN(Cc1cccc3c1OCCO3)CC2,Percent Effect,"30 µM, 30.03 µM",-9.069%
COc1ccc(NC(=O)c2cnc(N(C)C3CCCCC3)nc2N)cc1,Percent Effect,"30.3 µM, […]",61%
Cc1cc(=O)[nH]c(-n2nc(-c3ccccc3)cc2N)n1,Percent Effect,"30 µM, 30.03 µM",-3.849%
O=C(NCC1CC1)[C@@H]1CC[C@@H]2[C@@H](CCN2Cc2ccco2)O1.O=C(O)C(F)(F)F,Percent Effect,"30.3 µM, […]",-31.37%
Cc1cc(-c2cnc(NCc3ccc4c(c3)OCO4)nc2C(C)C)on1,Percent Effect,"30.3 µM, […]",70.78%
O=C(NC1CC1)C1=CC2(CCN(CCO)CC2)c2ccccc21.O=C(O)C(F)(F)F,Percent Effect,"30.3 µM, […]",-19.93%
CC(C)CC(=O)N1CC[C@H]2N(C)CC[C@@]2(C(=O)Nc2ccccc2)CC1.O=C(O)C(F)(F)F,Percent Effect,"30 µM, 30.03 µM",-17.6%
Cn1ccc(CN2CCC3(CCCN3CC3CC3)CC2)n1.O=C(O)C(F)(F)F.O=C(O)C(F)(F)F,Percent Effect,"30.3 µM, […]",-89.65%
Cc1ccccc1CNC(=O)Cn1ncc2c1c(C)nn2C,Percent Effect,"30.3 µM, […]",-7.192%
CCCn1cc(-c2cc(-c3cnc(OC)nc3)c(C#N)c(N)n2)c(C)n1,Percent Effect,"30 µM, 30.03 µM",73.84%
COC(=O)Cn1c(=O)nc2n1C(=O)N(c1cccc(Cl)c1)C2,Percent Effect,"30 µM, 30.03 µM",-8.775%
O=C(CN1C[C@H]2C[C@H](OCc3ccccc3)C[C@H]2C1)N1CCOCC1,Percent Effect,"30.3 µM, […]",-15.88%
Cc1cccc(CNC2CCCc3c2cnn3Cc2ccccc2)c1.Cl (configuration not stated),Percent Effect,"30.3 µM, […]",96.36%
COc1ccc2c(c1)nc1n2[C@@H](CNC(=O)c2cccnc2)COC1,Percent Effect,"30.3 µM, […]",-10.65%
CCN(CC)C1COc2c(cc(Br)c(C)c2Br)C1=O (configuration not stated),Percent Effect,"30.3 µM, […]",52.72%
O=C(NCc1cccs1)[C@H]1CC[C@@H]2[C@@H](CCN2C2CCC2)O1.O=C(O)C(F)(F)F,Percent Effect,"30 µM, 30.03 µM",-12.3%
Cc1nc(C2(O)CCCNCC2)sc1CCOc1ccc(F)cc1.Cl (configuration not stated),Percent Effect,"30.3 µM, […]",73.77%
Cn1nc(C(=O)NCc2ccccn2)c2c1CCS(=O)(=O)C2,Percent Effect,"30 µM, 30.03 µM",63.28%
C1CCCN(CC2CCCN(Cc3noc(C4CC4)n3)C2)CC1 (configuration not stated),Percent Effect,"30.3 µM, […]",63.76%
Cc1noc([C@]23COC[C@H]2CN(C(=O)CN(C)C)C3)n1.O=C(O)C(F)(F)F,Percent Effect,"30.3 µM, […]",106.1%
CCNc1ccnc(N2Cc3cnc(CC(C)C)nc3C2)n1,Percent Effect,"30 µM, 30.03 µM",7.855%
O=S(=O)(NCCc1nc(-c2cccnc2)n[nH]1)NCc1ccccc1,Percent Effect,"30.3 µM, […]",-84.2%
O=C(O)C(F)(F)F.O=C(O)C(F)(F)F.O=C(O)CN1CCCC2(CCN2Cc2cccc(F)c2)C1 (configuration not stated),Percent Effect,"30.3 µM, […]",-49.81%
CC(=O)N1CCN(Cc2ccc(F)cc2)CC2(CC(=O)N(C)C2)C1.O=C(O)C(F)(F)F (configuration not stated),Percent Effect,"30.3 µM, […]",-72.99%
O=C1NCC2(CCCN(Cc3ccc(F)cc3)C2)Oc2ccccc21 (configuration not stated),Percent Effect,"30.3 µM, […]",13.09%
COCCNC(=O)c1cc2c(c3ccccc3n2C)n1C(=O)N(C)C,Percent Effect,"30 µM, 30.03 µM",28.71%
Cc1ncccc1OC1(C(=O)NCCNc2ccccc2)CCNCC1,Percent Effect,"30.3 µM, […]",0.199%
CCOC(=O)C1CCCN(Cc2c[nH]nc2-c2cc3ccccc3o2)C1 (configuration not stated),Percent Effect,"30.3 µM, […]",15.89%
CNCc1ccc([C@@H]2CN(C)C[C@H]2C(N)=O)cc1.Cl,Percent Effect,"30.3 µM, […]",-7.095%
Fc1ccc(CNCc2nnc3n2CC(C(F)(F)F)CC3)cc1 (configuration not stated),Percent Effect,"30 µM, 30.03 µM",-35.58%
CSc1nccc(N2CCC3(CCCN(Cc4ccc(F)cc4)C3)C2)n1 (configuration not stated),Percent Effect,"30.3 µM, […]",100.4%
CN(C)C(=O)N[C@H]1CN(Cc2ccc3c(c2)OCO3)[C@@H]2CCCO[C@H]12.O=C(O)C(F)(F)F,Percent Effect,"30.3 µM, […]",-7.695%
O=C1NCC2(CCCN(CCc3ccccc3)C2)Oc2ccccc21 (configuration not stated),Percent Effect,"30.3 µM, […]",-38.35%
CCCNCc1cc2c(C)cc(C)cc2n2c(=O)n(C)nc12,Percent Effect,"30.3 µM, […]",24.54%
CC(=O)N(Cc1ncc(C)o1)C1CCN(Cc2ccc(F)c(F)c2)C1 (configuration not stated),Percent Effect,"30 µM, 30.03 µM",-4.591%
Clc1ccc(C2NCCc3cc4c(cc32)OCCO4)cc1 (configuration not stated),Percent Effect,"30.3 µM, […]",-20.9%
O=C(O)C(F)(F)F.O=C1COC2(CCN(Cc3cccs3)CC2)CN1c1ccsc1,Percent Effect,"30 µM, 30.03 µM",3.746%
CCOCC1CN(C(=O)Cc2ccccn2)Cc2cnn(C)c21.O=C(O)C(F)(F)F.O=C(O)C(F)(F)F (configuration not stated),Percent Effect,"30.3 µM, […]",-7.447%
Cl.OC1CCN(c2cncc(CCC3CCCN3)n2)CC1 (configuration not stated),Percent Effect,"30.3 µM, […]",-6.285%
CCCN1CCC(NC(=O)c2csc(C)c2-c2ccccc2)CC1,Percent Effect,"30.3 µM, […]",-89.86%
Cc1nn(C)c(C)c1CCn1cncc1-c1ccc2c(c1)CC(C)N2C.Cl (configuration not stated),Percent Effect,"30.3 µM, […]",26.67%
c1ccc(-c2nc3c(c(NCc4n[nH]c5c4CCC5)n2)CCNC3)cc1,Percent Effect,"30 µM, 30.03 µM",50.77%
COc1cc2c(cc1CNC(Cc1cccs1)c1nccs1)OCO2.Cl (configuration not stated),Percent Effect,"30.3 µM, […]",-17.08%
CCn1ncc(-c2cc(C(F)F)nc3sc(C(N)=O)c(N)c23)c1C,Percent Effect,"30 µM, 30.03 µM",26.92%
Cc1ccc(CNCc2cccc3cccnc23)c(OC2CCOC2)c1 (configuration not stated),Percent Effect,"30 µM, 30.03 µM",98.1%
Cc1cccc(CN2CCO[C@@H]3CC(COc4ccccn4)C[C@H]32)n1.O=C(O)C(F)(F)F.O=C(O)C(F)(F)F (some centres not stated),Percent Effect,"30.3 µM, […]",-29.04%
Cc1cc(-c2cnc(NCc3ccncc3)nc2C(C)C)on1,Percent Effect,"30.3 µM, […]",23.52%
CNS(=O)(=O)Cc1ccc(CNC(=O)c2ccccn2)cc1,Percent Effect,"30.3 µM, […]",-17.29%
same,Percent Effect,"10 mM, 10 mM as filed; unlikely as a test dose",-30.84%
Cc1cc(NC(=O)Nc2ccc3c(ccn3CCN(C)C)c2)n(C)n1,Percent Effect,"30.3 µM, […]",55.17%
CNC(=O)Nc1cc(-c2ccccc2C)nn1CCO,Percent Effect,"30 µM, 30.03 µM",-25.05%
O=C(O)C(F)(F)F.O=C(O)C(F)(F)F.O=C(c1ccncc1)N1CCC2(CC1)CCN(Cc1ccccn1)C2=O,Percent Effect,"30 µM, 30.03 µM",-9.957%
CCc1cc(CN2CCCCC2c2ccc(F)cc2)on1 (configuration not stated),Percent Effect,"30.3 µM, […]",-64.98%
CC(C)c1ccc(C(CN)N2CCc3sccc3C2)cc1 (configuration not stated),Percent Effect,"30.3 µM, […]",99.87%
CN(C)c1ccc(CNC2=NCCCN2)cc1.I,Percent Effect,"30.3 µM, […]",99.22%
CCCn1c(=O)n(CCC(=O)N(C)Cc2ccc(C)o2)c2ccccc21,Percent Effect,"30 µM, 30.03 µM",-21.38%
O=C1NCC2(CCCN(Cc3ccc(Cl)s3)C2)Oc2ccccc21 (configuration not stated),Percent Effect,"30 µM, 30.03 µM",12.52%
Cc1ccc(C)c(CN(CC(N)=O)C(C)C)c1,Percent Effect,"30 µM, 30.03 µM",-11.18%
Cc1nc(C2(O)CCCNCC2)sc1CCOc1ccccc1Cl.Cl (configuration not stated),Percent Effect,"30.3 µM, […]",102.3%
O=C1CCC2(CCN(Cc3cscn3)CC2)CN1[C@H]1CC[C@H](O)CC1,Percent Effect,"30 µM, 30.03 µM",-1.213%
CN1CCC(c2n[nH]cc2-c2ccnc(N)c2)C1 (configuration not stated),Percent Effect,"30.3 µM, […]",-5.978%
CNCCNc1ccc(-c2nc(-c3cccc(OC)c3OC)no2)cn1,Percent Effect,"30 µM, 30.03 µM",17.24%
CCCS(=O)(=O)N1CCO[C@H]2[C@@H](Oc3cccnc3)CC[C@@H]21.O=C(O)C(F)(F)F,Percent Effect,"30.3 µM, […]",-3.605%
O=C(CC1CCCC1)N1CCn2cc(Cn3cccn3)nc2C1.O=C(O)C(F)(F)F,Percent Effect,"30.3 µM, […]",-840.1%
Cc1nn(C)c(C)c1CC(=O)N1CCCN(c2cccnn2)CC1,Percent Effect,"30.3 µM, […]",-5.706%
COc1cccc(CN2CCC(O)(c3ccc(C)cn3)CC2)c1OC,Percent Effect,"30.3 µM, […]",-256.8%
CN(C)C[C@@H]1C[C@@H]2CN(Cc3nccn3C)CC[C@@H]2N1CC1CC1,Percent Effect,"30.3 µM, […]",-12.03%
CN(C)C(=O)COC[C@]12COC[C@H]1CN(Cc1ccco1)C2.O=C(O)C(F)(F)F,Percent Effect,"30.3 µM, […]",-53.67%
Cn1cc(-c2csc(N3CCSCC3)n2)cn1,Percent Effect,"30 µM, 30.03 µM",-20.97%
CC(C)CNC(=O)[C@H]1CCS(=O)(=O)[C@@H]2CN(Cc3ccc(F)cc3)C[C@H]12.O=C(O)C(F)(F)F,Percent Effect,"30.3 µM, […]",-43.77%
